Results from PubChem BioAssay AID504652 (National Center for Advancing Translational Sciences (NCATS), 2011).
Hit rate of the full screen: of about 360,000 compounds, about 11,000 (3.1%) were called active. The entries come from a sample that favours actives as a whole. Unmarked numbers belong to inactive results. Rule as the data show it: active = activity change below about -30%; inactive = the rest.

These compounds were tested against D(1A) dopamine receptor (Homo sapiens) (UniProt P21728) (assay: Antagonist of Human D 1 Dopamine Receptor: qHTS). Settings: HEK293 TREx D1 cells, calcium flux, dopamine EC80; at 10 µM; hits give low values.
D(1A) dopamine receptor (Homo sapiens), sequence (P21728 whole entry, looked up): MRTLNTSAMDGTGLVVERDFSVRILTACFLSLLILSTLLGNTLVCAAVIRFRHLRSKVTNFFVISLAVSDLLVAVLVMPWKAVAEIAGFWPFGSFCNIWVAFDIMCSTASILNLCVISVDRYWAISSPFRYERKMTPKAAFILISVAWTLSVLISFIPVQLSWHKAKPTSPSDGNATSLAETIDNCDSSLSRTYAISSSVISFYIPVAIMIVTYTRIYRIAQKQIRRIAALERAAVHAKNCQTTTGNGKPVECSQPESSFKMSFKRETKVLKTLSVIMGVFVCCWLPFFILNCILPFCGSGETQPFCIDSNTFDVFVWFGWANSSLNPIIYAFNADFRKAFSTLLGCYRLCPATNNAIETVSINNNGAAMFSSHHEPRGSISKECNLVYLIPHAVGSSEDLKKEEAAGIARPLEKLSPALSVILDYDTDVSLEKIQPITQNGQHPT
From the text: Dopamine receptors (DARs) are involved in the etiology and/or therapy of a number of neuropsychiatric and endocrine disorders. For instance, all receptor-based antiparkinsonian drugs work via stimulating the […] DAR subtype whereas all FDA-approved antipsychotic agents are antagonists of this receptor. […] There are three different types of allosteric modulators that we are seeking, two of which will stimulate or augment receptor signaling, allosteric agonists and potentiators, while the third, allosteric antagonists, will attenuate receptor signaling. The present primary screening assay measures compound antagonism after an EC80 addition of dopamine by tracking calcium flux in a […], inducible Hek293 Trex D1 cell line. NIH Chemical Genomics Center [NCGC] NIH Molecular Libraries Probe Centers Network [MLPCN] MLPCN Grant: NS064831-01 Assay Submitter (PI): David Sibley
Freshly passaged cells are plated in 1536 well black, clear bottom plates at a density of 4000 cells/well in 3 ul of complete media containing 1x tetracycline inducer. After an overnight incubation at 30 C in 5% CO2, cells are loaded with 2 ul of the no wash Calcium Assay Kit (ABD Bioquest) and incubated at room temperature for 30 to 90 minutes. Agonist read: A 10 cycle (1 second/cycle) baseline measurement is taken and then the FDSS online 1536 pintool delivers 23 nl of compound library (as well as dopamine controls) to the plate. The plate is measured for kinetically at 1 cycle/sec for 180 seconds. Following the 180 second read, 1 ul of an EC80 (negative modulation assay) is delivered by an onboard pipette head. Measurements are taken kinetically for an additional 180 seconds.
% is scaled to controls: 0 for no effect and ±100 for the full control effect.

| Compound | activity change, negative = inhibition |
| --- | --- |
| CCN(Cc1ccccc1)C(=O)Cc1ccc(OC)c(S(=O)(=O)N2CCOCC2)c1 | -8.6% |
| COc1ccc(C(=O)NC(=S)Nc2ccc(N3CCCC3)cc2)cc1OC | -30.7% (active) |
| O=[N+]([O-])/C=C/c1ccc2c(ccn2Cc2ccccc2)c1 | -37.9% (active) |
| CC(C)NC(=O)C1CCC(Cn2c(=O)c3sccc3n(Cc3ccc(F)cc3)c2=O)CC1 (stereo not given) | 0.886% |
| Cc1ccc(S(=O)(=O)CCC(=O)Nc2nnc(CC(C)C)s2)cc1 | 6.37% |
| CN(C)[C@@H]1C(=O)C(C(N)=O)=C(O)[C@@]2(O)C(=O)C3=C(O)c4c(O)ccc(Cl)c4[C@@H](O)[C@H]3C[C@@H]12 | -42.8% (active) |
| CCCOc1ccc(C2=CSC3=NCCN23)cc1Cl | 3.06% |
| COc1ccc2c(c1)CCc1c(C(=O)Nc3cc(C)ccc3O)noc1-2 | -13.5% |
| COc1ccccc1CNS(=O)(=O)c1cc(Br)cc2c1N(C(C)=O)C(C)C2 (stereo not given) | 7.16% |
| COc1cccc(CNCCSc2nnnn2C)c1OCc1ccccc1Cl | -5.2% |
| COc1ccc(-n2ccn(CC(=O)Nc3ccc(C)c(C)c3)c(=O)c2=O)cc1OC | -0.573% |
| CCOc1ccc(Nc2oc(/C=C/c3ccc(F)cc3)nc2C#N)cc1 | -2.32% |
| COc1ccccc1NC(=O)/C=C/C(N)=O | 19.1% |
| COc1ccc(CNC(=O)Cn2nnc(-c3ccccc3F)n2)cc1 | 7.31% |
| Cn1ncc(N2CCN(S(=O)(=O)c3ccc(Br)cc3)CC2)c(Cl)c1=O | -30.4% (active) |
| Cc1cccc(C(CC(=O)NCC2(c3ccccc3)CCCC2)c2ccccc2)c1O (stereo not given) | -31% (active) |
| O=C(c1ccc2c(c1)N(Cc1ccccc1)C(=O)c1ccccc1S2(=O)=O)N1CCC(Cc2ccccc2)CC1 | -25.2% |
| COc1ccc(S(=O)(=O)Nc2cc3c(C(=O)OC(C)C)c(C)oc3c3ccccc23)cc1 | -3.34% |
| O=C(NCc1ccccc1)c1ccc(CNc2c(N3CCCC3)c(=O)c2=O)cc1 | -9.38% |
| CCCCc1nn2c(=O)cc(COC(=O)c3cccc(NC(=O)COc4ccccc4)c3)nc2s1 | -12.5% |
| Cc1nn(-c2ccccc2)c(Cl)c1/C=C/C(=O)c1ccc(O)cc1 | -19.2% |
| O=C1OC(C(=O)Nc2cccc(Br)c2)Cc2ccccc21 (stereo not given) | 3.01% |
| CCOc1ccc(CNC(=O)c2ccc(CS(=O)c3ccccc3)o2)cc1 (stereo not given) | -7.56% |

| Compound | activity change, negative = inhibition |
| --- | --- |
| Cc1ccccc1C(=O)NCc1nc(-c2ccc(Cl)cc2)no1 | -7.49% |
| COC(=O)c1ccc(NC(=O)c2cnn(-c3ccc(Cl)cc3)c2C2CCN(C(=O)OC(C)(C)C)CC2)cc1 | 8.43% |
| Cc1ccc(NC(=O)Cn2c(=O)n(-c3ccccc3)c(=O)c3c4c(sc32)CCCC4)cc1 | -4.05% |
| O=C1CCc2cc(S(=O)(=O)Nc3ccc(C(F)(F)F)cc3)cc3c2N1CC3 | -8.34% |
| CCN(CC)CCN(C(=O)c1cc(Cl)sc1Cl)c1nc2cc3c(cc2s1)OCO3 | -2.46% |
| CCn1cc(C(=O)NCc2ccccc2)c(=O)c2cc(S(=O)(=O)N3CCCCC3)ccc21 | 1.17% |
| COc1ccc(CNC(=O)C2CCN(S(=O)(=O)N3CCOCC3)CC2)cc1 | -42.3% (active) |
| CN1CCN(c2oc(-c3ccc(COc4ccc(Cl)cc4)o3)nc2C#N)CC1 | -30.2% (active) |
| CCOC(=O)c1c(C)[nH]c(C)c1S(=O)(=O)N1CCCC(C(=O)NCc2ccccc2Cl)C1 (stereo not given) | -3.63% |
| Cc1ccc(C)c(S(=O)(=O)Nc2cc(C)on2)c1 | -1.84% |
| Cc1ccc(Cn2c(C)c3cnn(CC(=O)NCc4ccccc4)c(=O)c3c2C)cc1 | -2.69% |
| COc1ccccc1Nc1c2c(nc3ccc(NC(=O)/C=C/c4cc(OC)c(OC)c(OC)c4)cc13)CCCC2 | 3.33% |
| O=C(CN1CCc2cc3c(cc2C1)OCCCO3)Nc1ccccc1 | -19.4% |
| O=C(C1CCCN(S(=O)(=O)c2cccc3nonc23)C1)N1CCN(c2ccccc2F)CC1 (stereo not given) | 10.7% |
| COC(=O)C1=CN(c2ccc(F)c(F)c2)C=C(C(=O)OC)C1c1ccc([N+](=O)[O-])cc1 | 13.5% |
| CC(Nc1nc(N2CCN(CCO)CC2)nc2ccccc12)c1ccccc1 (stereo not given) | 2.98% |
| COc1ccc(CNc2ccc3c(c2)CCC3)cc1OC | 9.59% |
| O=C(CSc1nc2ccccc2nc1Cc1ccccc1)N1CCCCC1 | -12.3% |
| OC(COc1ccc2c(c1)CCC2)CN1CCN(c2cccc(Cl)c2)CC1 (stereo not given) | -0.524% |
| N#C/C(=C\c1cccnc1)C(=O)Nc1ccc(SC(F)F)cc1 | -35.7% (active) |
| O=C(CN1c2ccccc2S(=O)(=O)c2ccccc21)Nc1cccc(C(F)(F)F)c1 | -3.23% |
| CSc1cccc(NC(=O)CN2C(=O)CCc3cc(S(=O)(=O)N4CCCCC4)ccc32)c1 | -0.775% |
| O=C(Cn1c(=O)n(Cc2cccs2)c(=O)c2cccnc21)Nc1ccc(F)cc1 | 2.03% |

| Compound | activity change, negative = inhibition |
| --- | --- |
| CCOC(=O)C1CCCN(S(=O)(=O)c2cc(-c3cc(C)no3)ccc2OC)C1 (stereo not given) | -12.1% |
| O=C(c1ccc(Cl)c([N+](=O)[O-])c1)N1CCN(c2ccccc2)CC1 | -35.8% (active) |
| COc1cc(Cl)c(C)cc1Nc1nnc(-n2nc(C)cc2C)c2ccccc12 | -5.89% |
| COc1cc(CNC(=O)c2cc3n(n2)CCCN(Cc2cccc(F)c2)C3=O)cc(OC)c1OC | -15.1% |
| COc1ccccc1CCNC(=O)c1cccn1-c1nnc(N2CCCCC2)s1 | 13.6% |
| COc1ccc(-c2c(C)c3ccc(O)c(CN4CCN(C)CC4)c3oc2=O)cc1OC | -44.5% (active) |
| Cc1ccc(C(=O)OCC(=O)N2CC(C)CC(C)C2)cc1S(=O)(=O)N1CCCCC1 (stereo not given) | -14.5% |
| COc1ccc(NC(=O)CSc2nnc(C3CC3)n2C)cc1S(=O)(=O)N1CCCCC1 | 5.62% |
| Cc1ccc2c(=O)c(C(=O)c3ccc(F)cc3)cn(CC(=O)NC3CCCCC3)c2n1 | -3.19% |
| COc1nc(Oc2ccc(=O)n(C)n2)nc(N(C)C)n1 | -8.41% |
| CC(=O)Nc1ccc(NC(=S)NC(=O)c2ccc([N+](=O)[O-])c(C)c2)cc1 | -2.38% |
| CCc1ccc2ncc3c(-c4ccc(C)cc4)nn(CC(=O)NCc4ccccc4)c3c2c1 | -13.5% |
| CCN(C(=O)CSc1nnc(-c2ccncc2)o1)c1ccccc1 | -3.41% |
| CCOc1ccc(CCNC(=O)c2cc3c(=O)n(C)c4ccccc4c3n2C)cc1 | -46.8% (active) |
| CC(=O)N(OCc1ccc(OC(C)C)c(Cl)c1)C(C)=O | -4.21% |
| CCNC(=S)N(CCc1c(C)[nH]c2ccc(C)cc12)Cc1ccco1 | -10.7% |
| CCOC(=O)CSc1nnc(NC(=O)c2cccc(S(=O)(=O)N3CCCCC3)c2)s1 | -31.1% (active) |
| COc1ccc(CCNC(=O)c2ccc3c(c2)sc2nc(-c4ccc(C)cc4)cn23)cc1OC | -5.29% |
| Cc1ccccc1OCC(=O)NNC(=O)c1ccc(-n2cncn2)c([N+](=O)[O-])c1 | -67.1% (active) |
| CCc1nccn1S(=O)(=O)c1cc(Br)ccc1Br | -13.3% |
| CN(c1ccccc1)S(=O)(=O)c1cccc(NC(=O)Cc2ccc(Cl)cc2)c1 | -23.4% |
| COc1cccc(COc2ccc(N(C)S(=O)(=O)c3ccccc3)cc2)c1 | -1.51% |
| COc1ccc(-c2nn(CC(=O)Nc3ccccc3F)c3c2cnc2ccc(F)cc23)cc1 | -0.202% |

| Compound | activity change, negative = inhibition |
| --- | --- |
| CC1CCN(c2ccc(S(=O)(=O)Nc3cc(C(=O)O)cc(C(=O)O)c3)cc2[N+](=O)[O-])CC1 | 21.6% |
| O=C(O)c1ccc(/C=C2\SC(=S)N(NC(=O)c3ccc(Br)cc3)C2=O)cc1 | -2.74% |
| COC(=O)c1sccc1NC(=O)c1ccc(Cl)cc1 | 1.11% |
| COc1ccc(CCNC(=O)C(=O)NCc2ccccc2C)cc1OC | 3.05% |
| CC(C)CNc1ncnc2c1cnn2Cc1ccc(Cl)cc1 | 3% |
| COc1cc(NC(=O)c2cc3ccc4cccnc4c3[nH]2)cc(OC)c1OC | -1.04% |
| CCOc1ccccc1NC(=O)Cn1c(=O)n(Cc2ccccc2)c(=O)c2c(C)c(C(=O)N(C)C)sc21 | -72.6% (active) |
| CSCCC(NC(=O)c1ccccc1)C(=O)N1CCN(Cc2ccc(Cl)cc2)CC1 (stereo not given) | 18.2% |
| CCOC(=O)c1ccc(N2C(=O)c3n[nH]c(C)c3C2c2ccc(O)c(OC)c2)cc1 (stereo not given) | -4.29% |
| Cc1ccsc1C1C(C#N)=C(N)OC2=C1C(=O)CC(C)(C)C2 (stereo not given) | -36.3% (active) |
| Cc1ccc(CNC(=O)CCc2c(C)nn(-c3ccc(N4CCCC4)nn3)c2C)cc1 | -0.419% |
| O=C(Nc1ncccc1O)c1ccc(C(=O)c2ccccc2)cc1 | -8.68% |
| COCCN(Cc1ccccc1)C(=O)Cc1ccc(S(=O)(=O)N2CCOCC2)s1 | -46% (active) |
| Cc1c(NC(=O)CCCOc2ccccc2)cccc1[N+](=O)[O-] | 0.202% |
| COc1ccc(SCc2cc(=O)c3ccc(C)c(C)c3[nH]2)cc1 | 7.95% |
| O=C(CSc1nccn1C1CCCC1)Nc1cc(C(F)(F)F)ccc1Cl | -16% |
| COc1ccc(/C(O)=C2/C(=O)C(=O)N(CCCN(C)C)C2c2ccccc2)cc1OC (stereo not given) | -33.2% (active) |
| CCCNC(=O)c1ccc(N2CCC3(CC2)CC(c2ccc(Cl)cc2)=NO3)c([N+](=O)[O-])c1 | -31.3% (active) |
| CCN1CCC(N(Cc2ccc(F)cc2)C(=O)Nc2cc(C)ccc2C)CC1 | -6.08% |
| CCOc1ccccc1C(=O)Nc1ccc2c(c1)N(C)C(=O)c1ccccc1S2 | -16.7% |
| O=C(NCC(c1ccc2c(c1)OCO2)N1CCN(c2ccccc2)CC1)C(=O)Nc1ccccc1F (stereo not given) | 4.02% |
